Counter-ions that a name gives are not always drawn.
Legend:
Conditions in all cases: treatment time: 24 h
[1] = tested on: A549-ACTB-RAB5A; assay: lowest phenotypically active concentration; higher = less potent
In short: (§1)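 Fifteen reporter lines derived from A549, HepG2 and WPMY1 cells by gene editing, carrying BFP for segmentation plus GFP and RFP/FusionRed markers, were exposed to 0.3, 1, 3 or 9 µM for 24 h in four wells each and imaged live. Live-cell features from each well were normalised to solvent control wells. A well set counted as deviating when ≥3 of 4 wells lay beyond the 95th percentile of control Euclidean distances, and as reproducible when the median replicate Pearson correlation exceeded the 95th percentile of non-replicates. Phenotypic activity was assigned only when both criteria were met.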

[2] = tested on: A549-GM130-SQSTM1; assay: as above
In short: as §1

[3] = tested on: A549-ACTB-RAB5A; assay: phenotypically active (imaging signature differs from DMSO and reproducible) at any of 0.3-9 uM (binary (1 = active, 0 = inactive)); higher = active
In short: as §1

[4] = tested on: A549-CANX-COX4; assay: as above
In short: as §1

[5] = tested on: A549-GM130-SQSTM1; assay: as above
In short: as §1

[6] = tested on: A549-TP53BP1-CLTA; assay: as above
In short: as §1

[7] = tested on: A549-TUBA1B-RELA; assay: as above
In short: as §1

[8] = tested on: HepG2-ACTB-RAB5A; assay: as above
In short: as §1

[9] = tested on: HepG2-CANX-COX4; assay: as above
In short: as §1

[10] = tested on: HepG2-GM130-SQSTM1; assay: as above
In short: as §1

[11] = tested on: HepG2-TP53BP1-CLTA; assay: as above
In short: as §1

[12] = tested on: HepG2-TUBA1B-RELA; assay: as above
In short: as §1

[13] = tested on: WPMY1-ACTB-RAB5A; assay: as above
In short: as §1

[14] = tested on: WPMY1-CANX-COX4; assay: as above
In short: as §1

[15] = tested on: WPMY1-GM130-SQSTM1; assay: as above
In short: as §1

[16] = tested on: WPMY1-TP53BP1-CLTA; assay: as above
In short: as §1

[17] = tested on: WPMY1-TUBA1B-RELA; assay: as above
In short: as §1

[18] = tested on: WPMY1-GM130-SQSTM1; assay: lowest phenotypically active concentration; higher = less potent
In short: as §1

[19] = tested on: WPMY1-CANX-COX4; assay: as above
In short: as §1

[20] = tested on: WPMY1-ACTB-RAB5A; assay: as above
In short: as §1

CC(C)c1nc(CN(C)C(=O)N[C@H](C(=O)N[C@@H](Cc2ccccc2)C[C@H](O)[C@H](Cc2ccccc2)NC(=O)OCc2cncs2)C(C)C)cs1 [ritonavir]
inactive: phenotypically active [4] 0 | phenotypically active [6] 0 | phenotypically active [7] 0 | phenotypically active [8] 0 | phenotypically active [9] 0 | phenotypically active [11] 0 | phenotypically active [12] 0 | phenotypically active [13] 0 | phenotypically active [14] 0 | phenotypically active [15] 0 | phenotypically active [16] 0 | phenotypically active [17] 0
9 µM: lowest phenotypically active concentration [1] | lowest phenotypically active concentration [2]
active: phenotypically active [3] 1 | phenotypically active [5] 1 | phenotypically active [10] 1

CC1(CN2CCC(n3c(=O)[nH]c4ccccc43)CC2)OCc2ccccc2-n2cccc21 (centres undefined)
3 µM: lowest phenotypically active concentration [18]
9 µM: lowest phenotypically active concentration [1]
inactive: phenotypically active [4] 0 | phenotypically active [5] 0 | phenotypically active [6] 0 | phenotypically active [8] 0 | phenotypically active [9] 0 | phenotypically active [10] 0 | phenotypically active [11] 0 | phenotypically active [12] 0 | phenotypically active [13] 0 | phenotypically active [14] 0 | phenotypically active [16] 0 | phenotypically active [17] 0
active: phenotypically active [3] 1 | phenotypically active [7] 1 | phenotypically active [15] 1

O=c1cc(-c2ccccc2)oc2cc(O)cc(O)c12 [Chrysin]
inactive: phenotypically active [4] 0 | phenotypically active [6] 0 | phenotypically active [7] 0 | phenotypically active [8] 0 | phenotypically active [9] 0 | phenotypically active [10] 0 | phenotypically active [11] 0 | phenotypically active [12] 0 | phenotypically active [13] 0 | phenotypically active [15] 0 | phenotypically active [17] 0
active: phenotypically active [3] 1 | phenotypically active [5] 1 | phenotypically active [14] 1 | phenotypically active [16] 1
9 µM: lowest phenotypically active concentration [1] | lowest phenotypically active concentration [2] | lowest phenotypically active concentration [19]

COc1cc2c(cc1OC)-c1c/c(=N/c3c(C)cc(C)cc3C)n(C)c(=O)n1CC2 [Trequinsin hydrochloride]
9 µM: lowest phenotypically active concentration [1] | lowest phenotypically active concentration [2] | lowest phenotypically active concentration [20] | lowest phenotypically active concentration [19] | lowest phenotypically active concentration [18]
inactive: phenotypically active [4] 0 | phenotypically active [6] 0 | phenotypically active [7] 0 | phenotypically active [10] 0 | phenotypically active [11] 0 | phenotypically active [12] 0
active: phenotypically active [3] 1 | phenotypically active [5] 1 | phenotypically active [8] 1 | phenotypically active [9] 1 | phenotypically active [13] 1 | phenotypically active [14] 1 | phenotypically active [15] 1 | phenotypically active [16] 1 | phenotypically active [17] 1

CCc1nc(-c2cccc(C)c2)c(-c2ccnc(NC(=O)c3ccccc3)c2)s1
active: phenotypically active [3] 1 | phenotypically active [5] 1 | phenotypically active [8] 1 | phenotypically active [9] 1 | phenotypically active [10] 1 | phenotypically active [11] 1 | phenotypically active [12] 1 | phenotypically active [13] 1 | phenotypically active [17] 1
inactive: phenotypically active [4] 0 | phenotypically active [6] 0 | phenotypically active [7] 0 | phenotypically active [14] 0 | phenotypically active [15] 0 | phenotypically active [16] 0
9 µM: lowest phenotypically active concentration [1] | lowest phenotypically active concentration [2] | lowest phenotypically active concentration [20]

CC(C)(C)n1nc(-c2ccc(Cl)cc2)c2c(N)ncnc21
active: phenotypically active [3] 1 | phenotypically active [7] 1 | phenotypically active [8] 1 | phenotypically active [11] 1
1 µM: lowest phenotypically active concentration [1]
inactive: phenotypically active [4] 0 | phenotypically active [5] 0 | phenotypically active [6] 0 | phenotypically active [9] 0 | phenotypically active [10] 0 | phenotypically active [12] 0 | phenotypically active [13] 0 | phenotypically active [14] 0 | phenotypically active [15] 0 | phenotypically active [16] 0 | phenotypically active [17] 0

O=C1c2c(O)cccc2Cc2cccc(O)c21 [anthralin]
active: phenotypically active [3] 1 | phenotypically active [5] 1 | phenotypically active [13] 1 | phenotypically active [15] 1 | phenotypically active [17] 1
9 µM: lowest phenotypically active concentration [1] | lowest phenotypically active concentration [2] | lowest phenotypically active concentration [20] | lowest phenotypically active concentration [18]
inactive: phenotypically active [4] 0 | phenotypically active [6] 0 | phenotypically active [7] 0 | phenotypically active [8] 0 | phenotypically active [9] 0 | phenotypically active [10] 0 | phenotypically active [11] 0 | phenotypically active [12] 0 | phenotypically active [14] 0 | phenotypically active [16] 0

CC(C)c1c(C(=O)Nc2ccccc2)c(-c2ccccc2)c(-c2ccc(F)cc2)n1CC[C@@H](O)C[C@@H](O)CC(=O)O [atorvastatin]
active: phenotypically active [3] 1 | phenotypically active [8] 1 | phenotypically active [9] 1 | phenotypically active [10] 1 | phenotypically active [11] 1 | phenotypically active [12] 1 | phenotypically active [13] 1 | phenotypically active [14] 1 | phenotypically active [15] 1 | phenotypically active [16] 1 | phenotypically active [17] 1
inactive: phenotypically active [4] 0 | phenotypically active [5] 0 | phenotypically active [6] 0 | phenotypically active [7] 0
3 µM: lowest phenotypically active concentration [1] | lowest phenotypically active concentration [19] | lowest phenotypically active concentration [18]
1 µM: lowest phenotypically active concentration [20]

CCN1/C(=C/C(C)=O)Sc2ccc(O)cc21
9 µM: lowest phenotypically active concentration [1] | lowest phenotypically active concentration [20]
inactive: phenotypically active [4] 0 | phenotypically active [5] 0 | phenotypically active [7] 0 | phenotypically active [9] 0 | phenotypically active [10] 0 | phenotypically active [11] 0 | phenotypically active [12] 0 | phenotypically active [14] 0 | phenotypically active [15] 0 | phenotypically active [17] 0
active: phenotypically active [3] 1 | phenotypically active [6] 1 | phenotypically active [8] 1 | phenotypically active [13] 1 | phenotypically active [16] 1

Cc1ccc(O)c([C@H](CCN(C(C)C)C(C)C)c2ccccc2)c1 [Tolterodine L-tartrate]
active: phenotypically active [3] 1 | phenotypically active [5] 1 | phenotypically active [15] 1
inactive: phenotypically active [4] 0 | phenotypically active [6] 0 | phenotypically active [7] 0 | phenotypically active [8] 0 | phenotypically active [9] 0 | phenotypically active [10] 0 | phenotypically active [11] 0 | phenotypically active [12] 0 | phenotypically active [13] 0 | phenotypically active [14] 0 | phenotypically active [16] 0 | phenotypically active [17] 0
9 µM: lowest phenotypically active concentration [1] | lowest phenotypically active concentration [2] | lowest phenotypically active concentration [18]
